Among all 220,000 compounds or so, about 2,000 (0.91%) were called active. Not shown: some 2% with an inconclusive outcome. The list is a sample of the results. Results with a measured potency or affinity are listed apart. A number with no mark means an inactive call. No stated cut-off is given here; in the data, inconclusive means inhibition above about 80% without an active follow-up result; inactive means below that; test concentration not stated here.
Assay: M. tuberculosis H37Rv growth inhibitors, H37Rv strain (AID 1626);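 further: bacteria incubated seven days before Alamar blue readout; 0% = bacteria only wells and 100% = bacteria with antibiotic wells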
Settings: active compounds read high, concentration not given here

First: COCCCNC(=O)c1ccc(N2CCOCC2)c(NS(=O)(=O)c2ccc(OC)cc2)c1
Second: COc1ccc(C(=O)c2ccc(N3CCOCC3)c([N+](=O)[O-])c2)cc1
The inhibition of the first is lower: -10.8% for the first, -2.74% for the second.

Going from `Cc1ccc(SC[C@H](c2ccccc2)N2CCN(CCc3ccccc3)CCC2=O)cc1` to `O=C(NCCN1CCOCC1)c1ccc2c(c1)N(Cc1cccc(F)c1)C(=O)c1ccccc1S2`, the inhibition rises from 0.98% to 2.5%.

Compared with `COC(=O)C(C(=O)OC)c1ccc(N)cc1`, `COc1ccccc1NC(=O)COC(=O)c1cnc(C)cn1` is lower in inhibition: 79.1% for the first, 0.5% for the second.

First: N/C(=N/OC(=O)c1ccccc1Cl)c1nonc1N
Second: CCn1c(SCC(=O)Nc2ccccc2C(=O)OC)nnc1-c1cccc(C)c1
The inhibition of the first is lower: -5.25% for the first, -2.01% for the second.

Going from `N=C(N)CCCOc1ccccc1-c1ccccc1` to `O=C(O)COc1ccccc1Cc1ccccc1`, the inhibition falls from 4.47% to -9.69%.

First: O=C(CN1C(=O)c2ccccc2C1=O)Nc1ccc(N2CCOCC2)cc1
Second: O=C1c2ccccc2C(Nc2ccc(S(=O)(=O)N3CCOCC3)cc2)N1Cc1ccco1 (stereo not drawn)
The inhibition of the first is higher: 1.44% for the first, -2.41% for the second.

Going from `Cc1cc(Cl)n2c(nc3ccccc32)c1C#N` to `Cc1cc(C)c(C#N)c(Oc2ccc(O)cc2)n1`, the inhibition rises from -11.2% to 8.87%.

First: Cc1cc(Nc2c(C)n(C)n(-c3ccccc3)c2=O)n2c(nc3cc(F)c(F)cc32)c1C#N
Second: Cc1sc(NC(=O)CSc2nnc(-c3ccccc3)o2)c(C#N)c1C
The inhibition of the first is lower: -5.9% for the first, -2.26% for the second.

Going from `COC(=O)c1[nH]c2ccc(Br)cc2c1NC(=O)C(C)N1CCN(C2CCCCC2)CC1` (stereo not drawn) to `COc1ccc2nc(NC(=O)CSc3nnnn3C3CCCCC3)sc2c1`, the inhibition rises from -3.42% to 0.53%.

Compared with `CN(C(=O)COC(=O)c1c2c(nc3ccccc13)/C(=C/c1cccc([N+](=O)[O-])c1)CCC2)C1CCS(=O)(=O)C1` (stereo not drawn), `CC1CCc2nc3ccccc3c(C(=O)OCC(=O)NC3CCS(=O)(=O)C3)c2C1` (stereo not drawn) is lower in inhibition: 78.5% for the first, -5% for the second.

First: Cc1nn(C)c(C(=O)Nc2ccn(Cc3ccccc3F)n2)c1[N+](=O)[O-]
Second: O=C(CSc1nc2ccccc2s1)Nc1ccc2c(c1)OCO2
The inhibition of the first is lower: -2.14% for the first, 76.4% for the second.

Going from `O=[N+]([O-])c1ccc(NCCCO)c(S(=O)(=O)N2CCOCC2)c1` to `O=[N+]([O-])c1cc(Cl)ccc1N1CCOCC1`, the inhibition falls from -3.72% to -3.75%.

Compared with `COc1ccc2c(c1)sc(=N)n2CC(=O)Nc1cc(C)cc(C)c1`, `COc1ccc(-c2noc(CCC(=O)Nc3cccc(C)c3)n2)cc1` is higher in inhibition: 3.49% for the first, 78.2% for the second.

Going from `COc1ccc2c(c1)c1ccccc1n2C` to `COc1ccc(C(=O)CNc2ccccc2CO)cc1`, the inhibition rises from -6.03% to -0.7%.

Going from `O=C(COc1ccc(F)cc1)N1c2ccccc2CCc2ccccc21` to `OC(COc1ccc(-c2ccccc2)cc1)CN1CCOCC1` (stereo not drawn), the inhibition rises from 6.06% to 8.22%.

Compared with `O=C(CCC1CCCN(c2ncccn2)C1)N1CCN(c2ccccn2)CC1` (stereo not drawn), `CC(CC(=O)N1CCN(c2ccc(C(F)(F)F)cn2)CC1)n1ccnc1` (stereo not drawn) is higher in inhibition: 0.77% for the first, 1.81% for the second.

First: N#C/C(=C/c1ccncc1)c1nc2ccccc2s1
Second: N#C/C(=C\c1ccco1)c1nc2ccccc2s1
The inhibition of the first is lower: 4.82% for the first, 4.85% for the second.

Going from `Cc1ccc(OCC(=O)n2nc(C)cc2C)c(C)c1` to `CSc1nsc(SCC(=O)Nc2nc3ccc(C)cc3s2)n1`, the inhibition rises from 10% to 10.3%.

Going from `COc1ccc(N2C(=O)CC(N3CCC(c4nc5ccccc5[nH]4)CC3)C2=O)cc1` (stereo not drawn) to `COc1ccc(-c2noc(CCC(=O)NCCCN3CCN(c4ccc(F)cc4)CC3)n2)cc1`, the inhibition rises from -1.11% to 8.36%.

First: O=C(CN1C(=O)NC2(CCCCCCC2)C1=O)N1CCc2ccccc2C1
Second: O=C(Nc1nc2ccccc2n1CCN1CCCCC1)C1CCCCC1
The inhibition of the first is lower: -9.98% for the first, 4.2% for the second.

First: CCn1nnnc1SCC(=O)Nc1nc2ccc(OC)cc2s1
Second: CCOc1ccc2nc(SCC(=O)NC(=O)C(C)C)sc2c1
The inhibition of the first is lower: 1.9% for the first, 3.81% for the second.

Going from `CSc1nsc(SCC(=O)Nc2ccc3c(c2)OCCO3)n1` to `CSc1nsc(SCC(=O)Nc2cccc(C(C)=O)c2)n1`, the inhibition falls from -14.4% to -15.7%.

Compared with `CSc1nsc(SCC(=O)Nc2nc3ccccc3s2)n1`, `CCn1c(NN=O)nc2ccccc21` is lower in inhibition: 52.1% for the first, 3.63% for the second.

Going from `O=C(Cc1ccc(-n2c(=O)c3sccc3n(CC(=O)Nc3ccccc3F)c2=O)cc1)NCc1ccco1` to `CCOc1ccccc1NC(=O)Cn1c(=O)oc2ccccc21`, the inhibition rises from -10.9% to 6.54%.

First: COc1cc(OC)c2c(-c3ccccc3)cc(=O)oc2c1C(CC(=O)N1CCOCC1)c1ccc(N(C)C)cc1 (stereo not drawn)
Second: COc1ccc(C(CC(=O)N2CCCC(C)C2)c2c(OC)cc(OC)c3c(-c4ccccc4)cc(=O)oc23)cc1 (stereo not drawn)
The inhibition of the first is lower: -7.25% for the first, -5.32% for the second.

First: COc1cc(C(CCN2CCCC2)c2c(OC)cc(OC)c3c(-c4ccccc4)cc(=O)oc23)cc(OC)c1OC (stereo not drawn)
Second: COc1cc(C(CCN2CCCC(C)C2)c2c(OC)cc(OC)c3c(-c4ccccc4)cc(=O)oc23)cc(OC)c1OC (stereo not drawn)
The inhibition of the first is lower: -3.05% for the first, 71% for the second.

First: O=C(Cc1c(Cl)cccc1Cl)Nc1cccc(S(=O)(=O)N2CCOCC2)c1
Second: O=C(Cc1ccccc1)Nc1cccc(N2CCCC2)c1
The inhibition of the first is higher: 9.23% for the first, 2.44% for the second.

Compared with `Cc1nn(-c2ccccn2)c2c1C(c1c(F)cccc1Cl)C1=C(N2)c2ccccc2C1=O` (stereo not drawn), `Cc1nn(-c2ccccn2)c2c1C(c1ccccc1Cl)C1=C(N2)c2ccccc2C1=O` (stereo not drawn) is lower in inhibition: 8.57% for the first, 5.6% for the second.

Compared with `O=C1C=C(c2cccs2)CC(c2cccs2)C1n1cnc([N+](=O)[O-])c1` (stereo not drawn), `CC(=O)C1C(=O)C=C(c2cccs2)CC1c1ccccc1` (stereo not drawn) is lower in inhibition: 8.22% for the first, 2.98% for the second.

First: Cc1ccc(S(N)(=O)=O)c(C)c1N1CCCC1=O
Second: Cc1ccc(NCCC(=O)c2cccs2)cc1C
The inhibition of the first is lower: -3.84% for the first, 74.8% for the second.

Going from `COc1cc(OC)c(NC(=O)CCc2nc(-c3ccc(C)cc3)no2)cc1Cl` to `COc1ccc(-c2noc(CCC(=O)Nc3cc(Cl)c(OC)cc3OC)n2)cc1`, the inhibition rises from -0.67% to 14.3%.

First: COc1ccc(CCC(=O)Nc2ccc3c(c2)OCCO3)cc1
Second: Cc1ccc(-c2noc(CCC(=O)Nc3ccc4c(c3)OCO4)n2)cc1
The inhibition of the first is lower: -2.09% for the first, 67.5% for the second.

First: Cc1ccc(-c2noc(CCC(=O)NCCCN3CCN(c4ccc(F)cc4)CC3)n2)cc1
Second: COc1ccc(-c2noc(CCC(=O)Nc3cc(OC)ccc3OC)n2)cc1
The inhibition of the first is lower: -9.54% for the first, 3.07% for the second.

First: CCOc1ccc(-c2nc(N)ncc2Oc2ccc(OC)cc2)c(O)c1
Second: COc1ccc(C(=O)CCNc2cccc(Cl)c2)cc1
The inhibition of the first is lower: 1.63% for the first, 10.7% for the second.

Going from `CCOc1ccc(CN2CCN(Cc3cccc4c3OCO4)CC2CCO)cc1` (stereo not drawn) to `CCCOc1ccc(C(=O)CCNc2ccc(C)c(Cl)c2)cc1`, the inhibition rises from 5.32% to 69.1%.

Compared with `CC(OC(=O)c1ccc(Cl)c(S(=O)(=O)Nc2ccc(F)cc2)c1)C(=O)NC(N)=O` (stereo not drawn), `CCC(=O)Nc1ccc(NC(=S)NC(=O)c2cc3ccccc3o2)cc1` is higher in inhibition: -1.89% for the first, 15.4% for the second.

First: CC(=O)C1=C(C)NC(=O)NC1c1cccs1 (stereo not drawn)
Second: Cc1ccc(NC(=O)CCC(=O)c2cccs2)cc1
The inhibition of the first is lower: -8.1% for the first, 1.21% for the second.

Compared with `COc1cc(/C=C(\C#N)c2ccccn2)ccc1OCC(=O)Nc1ccc(Br)cc1`, `COc1ccc(C(=O)CNc2ccccc2C#N)cc1` is higher in inhibition: -1.03% for the first, 3.5% for the second.

Compared with `C#CC1(NC(=O)NC(C)(C)C)CCCCC1`, `CN(C)CCCn1c(NC(=O)C2CCCCC2)nc2ccccc21` is higher in inhibition: 2.25% for the first, 3.22% for the second.

First: CCc1cc(C(c2cccc(OC)c2)N2CCOCC2)c(NC(=O)c2ccccc2)s1 (stereo not drawn)
Second: O=C(N/C(=C/C=C\c1ccccc1)C(=O)N1CCOCC1)c1ccc(Br)cc1
The inhibition of the first is lower: 2.32% for the first, 64.4% for the second.

Compared with `CCOC(=O)C1(CC/C(C)=N\NC(N)=O)CC(C)(C)OC1=O` (stereo not drawn), `Cc1ccc(NC(=O)COC(=O)CCC(=O)c2cccs2)cc1` is higher in inhibition: -7.16% for the first, -6.9% for the second.

Compared with `Cc1nnc(C)n1/N=C/c1cccc(Oc2ccccc2)c1`, `CCCCn1c(NC(=S)Nc2ccccc2)nc2ccccc21` is higher in inhibition: 5.69% for the first, 9.5% for the second.

First: COC(=O)c1ccsc1NC(=O)C1=COCCO1
Second: COC(=O)c1ccc(NC(=O)CN2C(=O)C3C4C=CC(C4)C3C2=O)cc1 (stereo not drawn)
The inhibition of the first is higher: 2.57% for the first, 1.35% for the second.

Going from `O=C(NCc1ccccc1)C(=O)Nc1nc(C23CC4CC(CC(C4)C2)C3)cs1` to `CNc1nc(C23CC4CC(CC(C4)C2)C3)cs1`, the inhibition falls from 6.64% to 2.54%.

Going from `O=C(Nc1nc2ccccc2n1CCN1CCCC1)C1CCCCC1` to `O=C(Nc1ccccc1N1CCOCC1)c1ccc(N2CCOCC2)c([N+](=O)[O-])c1`, the inhibition rises from -3.71% to 6.98%.

First: Cc1nnc(NN)n(N)c1=O
Second: CCOc1ccc(NC(=O)CC2SC(N)=NC2=O)c([N+](=O)[O-])c1 (stereo not drawn)
The inhibition of the first is lower: -3.11% for the first, 2.3% for the second.

First: CCCCOc1ccc(C(=O)N/C(=C/C=C/c2ccccc2)C(=O)O)cc1
Second: O=C(O)c1ccccc1C(=O)c1ccc(N2CCOCC2)c([N+](=O)[O-])c1
The inhibition of the first is lower: -8.39% for the first, 3.64% for the second.

First: Cc1ccc(S(=O)(=O)NCC(=O)N(CC(=O)NCC2CCCO2)Cc2ccco2)cc1 (stereo not drawn)
Second: Cc1ccc(OC(=O)c2ccc(N3CCOCC3)c([N+](=O)[O-])c2)cc1
The inhibition of the first is lower: 11.1% for the first, 54.1% for the second.

Compared with `O=C(OCC(=O)N1CCOCC1)c1ccc(N2CCOCC2)c([N+](=O)[O-])c1`, `O=C(CCNc1cc(Cl)cc(Cl)c1)c1cccs1` is higher in inhibition: -0.57% for the first, 74.2% for the second.
